Laboratory results: PubChem BioAssay AID1159580 (chemical genetic matrix, 2015)
In all, about 5,500 compounds went through this assay and about 2,000 (36%) were called active. About 18% were inconclusive and are not listed. Cut-off read from the data, not from the text of the source: active = normalized growth mostly below about 0.91 (no sharp cut-off); inconclusive = no clear call, values can overlap the other calls; inactive = mostly above about 0.92. The list shows a part of the results.

Assay: chemical genetic growth profiling, strain panel (AID 1159580);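 note: tested at 20 µM; growth read once vehicle control cultures reached saturation at 30 °C; 1 = growth at the plate median or of vehicle wells; lower values mean less growth of the strain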
Conditions: growth OD

Measured: normalized growth

COc1ccc2c(c1O)OCC1c3cc4c(cc3OC21)OCO4 (stereo unspecified)
active: S. cerevisiae deletion strains, locus YNL307C, strain MCK1, hits give low values 0.904
inactive: S. cerevisiae deletion strains, locus YAL013W, strain DEP1, hits give low values 0.991 | S. cerevisiae deletion strains, locus YBR021W, strain FUR4, hits give low values 0.964 | S. cerevisiae deletion strains, locus YBR229C, strain ROT2, hits give low values 0.96 | S. cerevisiae deletion strains, locus YCL029C, strain bik1, hits give low values 1 | S. cerevisiae deletion strains, locus YDL035C, strain GPR1, hits give low values 0.935 | S. cerevisiae deletion strains, locus YDL074C, strain BRE1, hits give low values 0.882 | S. cerevisiae deletion strains, locus YDL101C, strain DUN1, hits give low values 0.953 | S. cerevisiae deletion strains, locus YDL134C, strain PPH21, hits give low values 0.986 | S. cerevisiae deletion strains, locus YDL185W, strain tfp1, hits give low values 0.957 | S. cerevisiae deletion strains, locus YDL192W, strain arf1, hits give low values 0.986 | S. cerevisiae deletion strains, locus YDR101C, strain arx1, hits give low values 0.986 | S. cerevisiae deletion strains, locus YDR150W, strain NUM1, hits give low values 0.983 | S. cerevisiae deletion strains, locus YDR162C, strain NBP2, hits give low values 0.88 | S. cerevisiae deletion strains, locus YDR318W, strain mcm21, hits give low values 0.979 | S. cerevisiae deletion strains, locus YDR388W, hits give low values 1 | S. cerevisiae deletion strains, locus YDR502C, strain sam2, hits give low values 0.952 | S. cerevisiae deletion strains, locus YEL061C, strain CIN8, hits give low values 0.987 | S. cerevisiae deletion strains, locus YER110C, hits give low values 0.994 | S. cerevisiae deletion strains, locus YER155C, strain BEM2, hits give low values 1 | S. cerevisiae deletion strains, locus YER167W, strain BCK2, hits give low values 1 | S. cerevisiae deletion strains, locus YGL078C, strain dbp3, hits give low values 0.983 | S. cerevisiae deletion strains, locus YGL086W, strain mad1, hits give low values 0.996 | S. cerevisiae deletion strains, locus YGL248W, strain PDE1, hits give low values 0.974 | S. cerevisiae deletion strains, locus YGR078C, strain PAC10, hits give low values 0.909 | S. cerevisiae deletion strains, locus YGR135W, strain pre9, hits give low values 0.958 | S. cerevisiae deletion strains, locus YGR229C, strain SMI1, hits give low values 0.909 | S. cerevisiae deletion strains, locus YGR252W, strain gcn5, hits give low values 0.857 | S. cerevisiae deletion strains, locus YHR030C, strain SLT2, hits give low values 1 | S. cerevisiae deletion strains, locus YHR079C, strain IRE1 (second series), hits give low values 0.982 | S. cerevisiae deletion strains, locus YHR094C, strain hxt1, hits give low values 1 | S. cerevisiae deletion strains, locus YHR129C, strain ARP1, hits give low values 0.988 | S. cerevisiae deletion strains, locus YHR200W, strain rpn10, hits give low values 0.998 | S. cerevisiae deletion strains, locus YIL066C, strain RNR3, hits give low values 0.974 | S. cerevisiae deletion strains, locus YIL073C, strain SPO22, hits give low values 1.01 | S. cerevisiae deletion strains, locus YIL125W, strain kgd1, hits give low values 0.99 | S. cerevisiae deletion strains, locus YIR030C, strain dcg1, hits give low values 0.986 | S. cerevisiae deletion strains, locus YJL095W, strain BCK1, hits give low values 0.924 | S. cerevisiae deletion strains, locus YJL134W, strain LCB3, hits give low values 0.998 | S. cerevisiae deletion strains, locus YJL168C, strain set2, hits give low values 0.987 | S. cerevisiae deletion strains, locus YJL187C, strain SWE1 (second series), hits give low values 0.939 | S. cerevisiae deletion strains, locus YJR043C, strain POL32, hits give low values 0.987 | S. cerevisiae deletion strains, locus YJR075W, strain HOC1, hits give low values 0.939 | S. cerevisiae deletion strains, locus YKL009W, strain mrt4, hits give low values 0.92 | S. cerevisiae deletion strains, locus YKL068W, hits give low values 0.998 | S. cerevisiae deletion strains, locus YKL085W, strain MDH1 (second series), hits give low values 1.01 | S. cerevisiae deletion strains, locus YKL085W, strain MDH1, hits give low values 1.01 | S. cerevisiae deletion strains, locus YKL190W, strain CNB1, hits give low values 0.979 | S. cerevisiae deletion strains, locus YKR001C, strain vps1, hits give low values 0.963 | S. cerevisiae deletion strains, locus YLR039C, strain RIC1, hits give low values 0.846 | S. cerevisiae deletion strains, locus YLR058C, strain SHM2, hits give low values 0.971 | S. cerevisiae deletion strains, locus YLR102C, strain apc9, hits give low values 0.983 | S. cerevisiae deletion strains, locus YLR262C, strain YPT6, hits give low values 0.851 | S. cerevisiae deletion strains, locus YLR268W, strain sec22, hits give low values 0.938 | S. cerevisiae deletion strains, locus YLR330W, strain CHS5, hits give low values 0.991 | S. cerevisiae deletion strains, locus YLR342W, strain FKS1 (second series), hits give low values 0.946 | S. cerevisiae deletion strains, locus YLR371W, strain rom2, hits give low values 1 | S. cerevisiae deletion strains, locus YLR418C, strain cdc73, hits give low values 0.903 | S. cerevisiae deletion strains, locus YML016C, strain PPZ1, hits give low values 0.992 | S. cerevisiae deletion strains, locus YML032C, strain rad52, hits give low values 0.987 | S. cerevisiae deletion strains, locus YML124C, strain tub3, hits give low values 1.01 | S. cerevisiae deletion strains, locus YMR078C, strain ctf18, hits give low values 0.988 | S. cerevisiae deletion strains, locus YMR223W, strain ubp8, hits give low values 0.976 | S. cerevisiae deletion strains, locus YMR263W, strain SAP30, hits give low values 0.929 | S. cerevisiae deletion strains, locus YMR307W, strain GAS1, hits give low values 1.04 | S. cerevisiae deletion strains, locus YNL067W, strain RPL9B, hits give low values 0.929 | S. cerevisiae deletion strains, locus YNL128W, strain TEP1, hits give low values 0.929 | S. cerevisiae deletion strains, locus YNL153C, strain GIM3, hits give low values 0.936 | S. cerevisiae deletion strains, locus YNL233W, strain BNI4, hits give low values 0.971 | S. cerevisiae deletion strains, locus YNL250W, strain rad50, hits give low values 0.994 | S. cerevisiae deletion strains, locus YNL271C, strain bni1, hits give low values 0.98 | S. cerevisiae deletion strains, locus YNL298W, strain CLA4, hits give low values 0.958 | S. cerevisiae deletion strains, locus YNL322C, strain KRE1, hits give low values 0.981 | S. cerevisiae deletion strains, locus YNR052C, strain pop2, hits give low values 0.987 | S. cerevisiae deletion strains, locus YOL006C, strain TOP1, hits give low values 0.783 | S. cerevisiae deletion strains, locus YOL012C, strain htz1 1.07 | S. cerevisiae deletion strains, locus YOL147C, strain pex11, hits give low values 1 | S. cerevisiae deletion strains, locus YOR061W, strain CKA2, hits give low values 0.969 | S. cerevisiae deletion strains, locus YOR069W, strain VPS5, hits give low values 1 | S. cerevisiae deletion strains, locus YOR136W, strain idh2, hits give low values 0.999 | S. cerevisiae deletion strains, locus YOR144C, strain elg1, hits give low values 0.994 | S. cerevisiae deletion strains, locus YOR184W, strain ser1, hits give low values 0.907 | S. cerevisiae deletion strains, locus YOR316C, strain cot1, hits give low values 0.988 | S. cerevisiae deletion strains, locus YPL055C, strain LGE1, hits give low values 0.883 | S. cerevisiae deletion strains, locus YPL241C, strain CIN2, hits give low values 0.99 | S. cerevisiae deletion strains, locus YPR119W, strain clb2, hits give low values 0.999 | S. cerevisiae deletion strains, locus YPR141C, strain kar3, hits give low values 0.997 | S. cerevisiae deletion strains, locus YPR163C, strain tif3, hits give low values 0.964 | S. cerevisiae deletion strains, locus YPR167C, strain met16, hits give low values 0.984 | S. cerevisiae deletion strains, strain wtn01, hits give low values 0.946 | S. cerevisiae strains, strain wild type, hits give low values 0.994
